Laboratory results: PubChem BioAssay AID1159580 (chemical genetic matrix, 2015)
Where “and” joins values, the source holds several entries; their conditions need not be identical. Equal entries are not always repeated. Hit rate of the full screen: of about 5,500 compounds, about 2,000 (36%) were called active. Inconclusive results (about 18%) are left out. Rule as the data show it: active = normalized growth mostly below about 0.91 (no sharp cut-off); inconclusive = no clear call, values can overlap the other calls; inactive = mostly above about 0.92. The list shows a part of the results.

Experiment: chemical genetic growth profiling, strain panel (AID 1159580);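 also: tested at 20 µM; growth read once vehicle control cultures reached saturation at 30 °C; 1 = growth at the plate median or of vehicle wells; lower values mean less growth of the strain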
Conditions: S. cerevisiae deletion strains, growth OD

Measured: normalized growth

CC1=CC2C(CC1=O)C(C)=CCC2C(C)C (configuration not stated)
0.905 (active) and 0.973 (inactive): locus YHR030C, strain SLT2, stronger effect = lower value
active: locus YDL185W, strain tfp1, stronger effect = lower value 0.83 | locus YDL192W, strain arf1, stronger effect = lower value 0.769 | locus YDR392W, strain spt3, stronger effect = lower value 0.594 | locus YDR502C, strain sam2, stronger effect = lower value 0.895 | locus YEL061C, strain CIN8, stronger effect = lower value 0.911 | locus YGL086W, strain mad1, stronger effect = lower value 0.888 | locus YGR135W, strain pre9, stronger effect = lower value 0.881 | locus YKR001C, strain vps1, stronger effect = lower value 0.623 | locus YLR330W, strain CHS5, stronger effect = lower value 0.873 | locus YLR371W, strain rom2, stronger effect = lower value 0.841 | locus YLR418C, strain cdc73, stronger effect = lower value 0.687 | locus YMR223W, strain ubp8, stronger effect = lower value 0.901 | locus YNL071W, strain lat1, stronger effect = lower value 0.913 | locus YNR052C, strain pop2, stronger effect = lower value 0.895 | locus YOR184W, strain ser1, stronger effect = lower value 0.634 | locus YPL051W, strain arl3, stronger effect = lower value 0.886 | strain wtn01, stronger effect = lower value 0.898
inactive: locus YAL021C, strain ccr4, stronger effect = lower value 1.02 | locus YAL026C, strain drs2, stronger effect = lower value 0.996 | locus YAL030W, strain snc1, stronger effect = lower value 1 | locus YBL061C, strain skt5, stronger effect = lower value 1.02 | locus YBR009C, strain hhf1, stronger effect = lower value 0.98 | locus YBR021W, strain FUR4, stronger effect = lower value 0.923 | locus YBR023C, strain chs3, stronger effect = lower value 0.992 | locus YBR171W, strain sec66, stronger effect = lower value 1 | locus YBR229C, strain ROT2, stronger effect = lower value 1.01 | locus YBR231C, strain swc5, stronger effect = lower value 0.998 | locus YBR279W, strain paf1, stronger effect = lower value 1 | locus YCL011C, strain gbp2, stronger effect = lower value 1.01 | locus YCL016C, strain dcc1, stronger effect = lower value 1.01 | locus YCL029C, strain bik1, stronger effect = lower value 0.976 | locus YCL061C, strain MRC1, stronger effect = lower value 0.991 | locus YCL069W, strain vba3, stronger effect = lower value 1.01 | locus YCR088W, strain abp1, stronger effect = lower value 1 | locus YDL005C, strain med2, stronger effect = lower value 1.02 | locus YDL035C, strain GPR1, stronger effect = lower value 0.96 | locus YDL040C, strain nat1, stronger effect = lower value 1.01 | locus YDL074C, strain BRE1, stronger effect = lower value 0.902 | locus YDL101C, strain DUN1, stronger effect = lower value 0.966 | locus YDR001C, strain nth1, stronger effect = lower value 0.996 | locus YDR069C, strain doa4, stronger effect = lower value 1.02 | locus YDR101C, strain arx1, stronger effect = lower value 0.929 | locus YDR137W, strain rgp1, stronger effect = lower value 0.896 | locus YDR159W, strain sac3, stronger effect = lower value 1.01 | locus YDR162C, strain NBP2, stronger effect = lower value 0.92 | locus YDR195W, strain ref2 0.977 | locus YDR297W, strain sur2, stronger effect = lower value 1.02 | locus YDR318W, strain mcm21, stronger effect = lower value 0.946 | locus YDR334W, strain swr1, stronger effect = lower value 1.01 | locus YDR335W, strain msn5, stronger effect = lower value 1.01 | locus YDR388W, stronger effect = lower value 0.987 | locus YEL003W, strain gim4, stronger effect = lower value 1.02 | locus YEL037C, strain rad23, stronger effect = lower value 0.997 | locus YEL061C, strain CIN8 (second series), stronger effect = lower value 1.01 | locus YER015W, strain faa2, stronger effect = lower value 1 | locus YER016W, strain bim1, stronger effect = lower value 1.01 | locus YER110C, stronger effect = lower value 1.01 | locus YER111C, strain swi4, stronger effect = lower value 0.996 | locus YER155C, strain BEM2 (second series), stronger effect = lower value 0.98 | locus YER155C, strain BEM2, stronger effect = lower value 0.948 | locus YER167W, strain BCK2, stronger effect = lower value 0.937 | locus YFR010W, strain ubp6, stronger effect = lower value 1 | locus YGL078C, strain dbp3, stronger effect = lower value 0.943 | locus YGL167C, strain pmr1, stronger effect = lower value 1.01 | locus YGL173C, strain kem1, stronger effect = lower value 1.01 | locus YGL227W, strain vid30, stronger effect = lower value 1.01 | locus YGL240W, strain doc1, stronger effect = lower value 0.998 | locus YGL248W, strain PDE1, stronger effect = lower value 0.952 | locus YGL253W, strain hxk2, stronger effect = lower value 1 | locus YGR252W, strain gcn5, stronger effect = lower value 0.972 | locus YHR013C, strain ard1, stronger effect = lower value 1.03 | locus YHR027C, strain rpn1, stronger effect = lower value 1.01 | locus YHR079C, strain IRE1 (second series), stronger effect = lower value 0.989 | locus YHR079C, strain IRE1, stronger effect = lower value 0.96 | locus YHR094C, strain hxt1, stronger effect = lower value 0.989 | locus YHR129C, strain ARP1, stronger effect = lower value 0.95 | locus YHR142W, strain chs7, stronger effect = lower value 0.981 | locus YHR200W, strain rpn10, stronger effect = lower value 0.968 | locus YIL066C, strain RNR3, stronger effect = lower value 0.9 | locus YIL073C, strain SPO22, stronger effect = lower value 0.91 | locus YIL125W, strain kgd1, stronger effect = lower value 0.934 | locus YIR030C, strain dcg1, stronger effect = lower value 0.979 | locus YJL092W, strain hpr5, stronger effect = lower value 0.998 | locus YJL095W, strain BCK1 (second series), stronger effect = lower value 1.01 | locus YJL095W, strain BCK1, stronger effect = lower value 0.808 and 0.979 | locus YJL115W, strain asf1, stronger effect = lower value 1.01 | locus YJL129C, strain trk1, stronger effect = lower value 1 | locus YJL134W, strain LCB3, stronger effect = lower value 1.02 | locus YJL154C, strain vps35, stronger effect = lower value 1.01 | locus YJL164C, strain tpk1, stronger effect = lower value 0.994 | locus YJL166W, strain qcr8, stronger effect = lower value 0.978 | locus YJL168C, strain set2, stronger effect = lower value 0.978 | locus YJL187C, strain SWE1 (second series), stronger effect = lower value 0.971 | locus YJL187C, strain SWE1, stronger effect = lower value 1 | locus YJR043C, strain POL32, stronger effect = lower value 0.98 | locus YJR066W, strain TOR1, stronger effect = lower value 0.949 | locus YKL009W, strain mrt4, stronger effect = lower value 0.945 | locus YKL068W, stronger effect = lower value 0.978 | locus YKL085W, strain MDH1 (second series), stronger effect = lower value 0.932 | locus YKL085W, strain MDH1, stronger effect = lower value 0.932 | locus YKL160W, strain elf1, stronger effect = lower value 0.992 | locus YKR026C, strain gcn3, stronger effect = lower value 0.983 | locus YKR091W, strain srl3, stronger effect = lower value 1.01 | locus YLL001W, strain dnm1, stronger effect = lower value 0.998 | locus YLL026W, stronger effect = lower value 1.01 | locus YLL041C, strain sdh2, stronger effect = lower value 1 | locus YLR027C, strain aat2, stronger effect = lower value 0.997 | locus YLR039C, strain RIC1, stronger effect = lower value 0.717 | locus YLR058C, strain SHM2, stronger effect = lower value 0.994 | locus YLR102C, strain apc9, stronger effect = lower value 0.985 | locus YLR113W, strain HOG1, stronger effect = lower value 0.968 | locus YLR221C, strain rsa3, stronger effect = lower value 0.979 | locus YLR258W, strain gsy2, stronger effect = lower value 1 | locus YLR262C, strain YPT6 (second series), stronger effect = lower value 0.896 | locus YLR262C, strain YPT6, stronger effect = lower value 0.709 | locus YLR268W, strain sec22, stronger effect = lower value 0.923 | locus YLR320W, strain mms22, stronger effect = lower value 0.9 | locus YLR342W, strain FKS1 (second series), stronger effect = lower value 0.864 | locus YLR342W, strain FKS1, stronger effect = lower value 1.01 | locus YLR357W, strain rsc2, stronger effect = lower value 1.03 | locus YLR370C, strain arc18, stronger effect = lower value 1.02 | locus YLR384C, strain iki3, stronger effect = lower value 1 | locus YML016C, strain PPZ1, stronger effect = lower value 1.01 | locus YML032C, strain rad52, stronger effect = lower value 0.948 | locus YML120C, strain ndi1, stronger effect = lower value 1 | locus YML124C, strain tub3, stronger effect = lower value 0.985 | locus YMR058W, strain fet3, stronger effect = lower value 1.01 | locus YMR078C, strain ctf18, stronger effect = lower value 0.974 | locus YMR125W, strain sto1, stronger effect = lower value 1.01 | locus YMR129W, stronger effect = lower value 1.03 | locus YMR205C, strain PFK2, stronger effect = lower value 0.966 | locus YMR231W, strain pep5, stronger effect = lower value 0.984 | locus YMR307W, strain GAS1, stronger effect = lower value 0.795 | locus YNL067W, strain RPL9B, stronger effect = lower value 0.986 | locus YNL183C, strain NPR1, stronger effect = lower value 0.96 | locus YNL209W, strain ssb2, stronger effect = lower value 1.01 | locus YNL233W, strain BNI4, stronger effect = lower value 0.874 | locus YNL248C, strain rpa49, stronger effect = lower value 0.997 | locus YNL250W, strain rad50, stronger effect = lower value 0.956 | locus YNL271C, strain bni1, stronger effect = lower value 0.936 | locus YNL298W, strain CLA4, stronger effect = lower value 0.924 | locus YNL307C, strain MCK1, stronger effect = lower value 0.914 | locus YNL322C, strain KRE1 (second series), stronger effect = lower value 1.01 | locus YNL322C, strain KRE1, stronger effect = lower value 1 | locus YNR049C, strain mso1, stronger effect = lower value 1.01 | locus YOL006C, strain TOP1, stronger effect = lower value 0.683 | locus YOL012C, strain htz1 0.956 | locus YOL147C, strain pex11, stronger effect = lower value 0.945 | locus YOR001W, strain rrp6, stronger effect = lower value 0.984 | locus YOR061W, strain CKA2, stronger effect = lower value 0.967 | locus YOR069W, strain VPS5, stronger effect = lower value 0.978 | locus YOR070C, strain gyp1, stronger effect = lower value 0.992 | locus YOR080W, strain dia2, stronger effect = lower value 1.01 | locus YOR083W, strain WHI5, stronger effect = lower value 0.966 | locus YOR106W, strain vam3, stronger effect = lower value 0.973 | locus YOR136W, strain idh2, stronger effect = lower value 0.959 | locus YOR144C, strain elg1, stronger effect = lower value 0.969 | locus YOR231W, strain MKK1, stronger effect = lower value 0.993 | locus YOR265W, strain rbl2, stronger effect = lower value 1.01 | locus YOR270C, strain vph1, stronger effect = lower value 0.844 | locus YOR290C, strain snf2, stronger effect = lower value 0.972 | locus YOR316C, strain cot1, stronger effect = lower value 0.983 | locus YPL055C, strain LGE1, stronger effect = lower value 0.938 | locus YPL078C, strain atp4, stronger effect = lower value 0.991 | locus YPL106C, strain sse1, stronger effect = lower value 1.01 | locus YPL240C, strain hsp82, stronger effect = lower value 1.02 | locus YPL256C, strain CLN2, stronger effect = lower value 0.957 | locus YPR119W, strain clb2, stronger effect = lower value 0.978 | locus YPR141C, strain kar3, stronger effect = lower value 0.973 | locus YPR163C, strain tif3, stronger effect = lower value 0.97 | locus YPR167C, strain met16, stronger effect = lower value 0.995
